Inconclusive results are not listed. The source made the active and inactive calls. Calls follow the shape of the dose curve; as a rule, active = well fitted inhibition curve with a large enough effect; inconclusive = small, poorly fitted or top-dose-only effect; inactive = flat fitted curve, though single readings scatter.
Legend:
Assay in all cases: qHTS profiling for inhibitors of Plasmodium falciparum proliferation (AID 504749); also: nearly all actives have a fitted effect of over 60% in size
Settings in all cases: P. falciparum in erythrocytes, SYBR Green DNA, 72 h; series mostly up to 28.7 µM
[1] = tested on: CP265
Method in brief: (§1)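 In a 72 h erythrocytic culture (37 C, humidified, 5% CO2) at 2.5% hematocrit and 0.3% starting parasitemia, compounds were tested; SYBR Green I in detergent lysis buffer stained parasite DNA overnight.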

[2] = tested on: CP266
Method in brief: as §1

[3] = tested on: CP268
Method in brief: as §1

[4] = tested on: CP269
Method in brief: as §1

[5] = tested on: CP286
Method in brief: as §1

[6] = tested on: CP291
Method in brief: as §1

[7] = tested on: CP297
Method in brief: as §1

[8] = tested on: CP305
Method in brief: as §1

[9] = tested on: CP315
Method in brief: as §1

[10] = tested on: CP325
Method in brief: as §1

Measured: Potency
Potency is read from the fitted curve at half-maximal effect.

N=c1nc(N2CCCCC2)cc(N)n1O
inactive: all assays above

O=c1[nH]cnc2[nH]ncc12
inactive: all assays above

NCCCC(N)(C(=O)O)C(F)F (stereo unspecified)
inactive: all assays above

N#Cc1ccc(C(c2ccc(C#N)cc2)n2cncn2)cc1
inactive: all assays above

CC(=O)Oc1ccccc1C(=O)O
inactive: all assays above

Nc1nc2ccc(OC(F)(F)F)cc2s1
inactive: all assays above

Cc1cn[nH]c1
inactive: all assays above

O=C1CCC(N2C(=O)c3ccccc3C2=O)C(=O)N1 (stereo unspecified)
inactive: all assays above

NCCc1ccc(O)c(O)c1
inactive: all assays above

Cc1cc2c(C(C)C)c(O)c(O)c(C=O)c2c(O)c1-c1c(C)cc2c(C(C)C)c(O)c(O)c(C=O)c2c1O
active: [1] 12.6 µM

Nc1nc2c(ncn2COCCO)c(=O)[nH]1
inactive: all assays above

Nc1ccc(S(=O)(=O)Nc2ccnn2-c2ccccc2)cc1
inactive: all assays above

COc1ccc2nc(S(=O)Cc3ncc(C)c(OC)c3C)[nH]c2c1 (stereo unspecified)
inactive: all assays above

Cc1[nH]c(=O)c(C#N)cc1-c1ccncc1
inactive: all assays above

NS(=O)(=O)c1cc2c(cc1Cl)NC=NS2(=O)=O
inactive: all assays above

Clc1cccc(Cl)c1NC1=NCCN1
inactive: all assays above

CCCCNc1cc(C(=O)O)cc(S(N)(=O)=O)c1Oc1ccccc1
inactive: all assays above

CC(C[N+](C)(C)C)OC(N)=O (stereo unspecified)
inactive: all assays above

Cc1[nH]c(=O)c(C#N)cc1-c1ccc2nccn2c1
inactive: all assays above

CCc1ccc(CCOc2ccc(CC3SC(=O)NC3=O)cc2)nc1 (stereo unspecified)
inactive: all assays above

CC(C)NCC(O)COc1ccc(COCCOC(C)C)cc1 (stereo unspecified)
inactive: all assays above

O=c1n(CCCN2CCN(c3cccc(Cl)c3)CC2)nc2ccccn12
inactive: all assays above

NC[C@H](O)c1ccc(O)c(O)c1
inactive: all assays above

NC(=O)c1cnccn1
inactive: all assays above

NNCCc1ccccc1
not listed: [2]
inactive: all other assays above

Oc1ccc(C2CNCCc3c2cc(O)c(O)c3Cl)cc1 (stereo unspecified)
not listed: [5]
inactive: all other assays above

Cc1ccccc1C(OCCN(C)C)c1ccccc1 (stereo unspecified)
inactive: [2] | [4] | [7]

O=C1CCc2cc(OCCCCc3nnnn3C3CCCCC3)ccc2N1
not listed: [1]
inactive: all other assays above

CCCc1nc2c(C)cc(-c3nc4ccccc4n3C)cc2n1Cc1ccc(-c2ccccc2C(=O)O)cc1
inactive: [2] | [8] | [9] | [10]
active: [5] 11.2 µM

CCOC(=O)C1=C[C@]2(CC)CCCN3CCc4c(n1c1ccccc41)[C@@H]32
active: [1] 10 µM | [4] 13.5 µM | [7] 13.5 µM

NC(N)=NC(=O)c1nc(Cl)c(N)nc1N
active: [1] 11.2 µM
inactive: [2] | [7] | [9]

N[C@@H]1CONC1=O
not listed: [7]
inactive: all other assays above

CC(C)C[C@H](NC(=O)[C@@H](O)[C@H](N)Cc1ccccc1)C(=O)O
active: [1] 11.2 µM | [3] 13.5 µM | [4] 9.53 µM | [5] 5.01 µM | [6] 5.36 µM | [7] 8.49 µM | [8] 6.01 µM | [9] 12 µM | [10] 6.75 µM

Cc1c(C)c2c(c(C)c1O)CCC(C)(COc1ccc(CC3SC(=O)NC3=O)cc1)O2 (stereo unspecified)
not listed: [1] | [4] | [7]
inactive: all other assays above

O=NN(CCCl)C(=O)NCCCl
not listed: [5]
inactive: all other assays above

Clc1ccc(Nc2nnc(Cc3ccncc3)c3ccccc23)cc1
not listed: [5]
inactive: all other assays above

OC(CN1CCC(Cc2ccc(F)cc2)CC1)c1ccc(Cl)cc1 (stereo unspecified)
inactive: [2] | [9] | [10]
active: [5] 3.55 µM

CN1CCN(CCCN2c3ccccc3Sc3ccc(C(F)(F)F)cc32)CC1
active: [4] 15.1 µM | [5] 12.6 µM

CC(c1cc2ccccc2s1)N(O)C(N)=O (stereo unspecified)
not listed: [9]
inactive: all other assays above

CNC[C@H](O)c1cccc(O)c1
not listed: [9]
inactive: all other assays above

Cc1ccc(N(CC2=NCCN2)c2cccc(O)c2)cc1
inactive: all assays above

CCCc1nn(C)c2c(=O)[nH]c(-c3cc(S(=O)(=O)N4CCN(C)CC4)ccc3OCC)nc12
not listed: [6]
inactive: all other assays above

CCOC(=O)N1CCC(=C2c3ccc(Cl)cc3CCc3cccnc32)CC1
active: [1] 10 µM | [7] 13.5 µM

CCOC(=O)C1=C[C@@]2(CC)CCCN3CCc4c(n1c1ccccc41)[C@H]32
active: [3] 10.7 µM | [4] 10.7 µM | [6] 13.5 µM | [7] 12 µM | [8] 13.5 µM | [10] 9.53 µM

C1COC(NC(C2CC2)C2CC2)=N1
not listed: [1] | [6] | [10]
inactive: all other assays above

C#Cc1cccc(Nc2ncnc3cc(OCCOC)c(OCCOC)cc23)c1
inactive: [1] | [2] | [8] | [9]

Cn1cnc([N+](=O)[O-])c1Sc1ncnc2nc[nH]c12
not listed: [1]
inactive: all other assays above

Cc1oncc1C(=O)Nc1ccc(C(F)(F)F)cc1
not listed: [1]
inactive: all other assays above

Reference: PubChem BioAssay (NCATS)
